From PubChem BioAssay come the findings set out here.

Where “and” joins values, the source holds several entries; their conditions need not be identical. Equal entries are not always repeated. Calls of active or inactive are those of the source.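 How the source made its calls, unless noted: active means inhibition at or above 50% relative to wild type and mutant plate controls; inactive means inhibition below 50%.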

Test [1] can be described thus: inhibitors of mutant huntingtin aggregation, primary screen, imaging, exon1htt(103Q)mCFP cells, high-content imaging (AID 483;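 active means visual image review flags a hit and inhibition of aggregation exceeds 20%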;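 further: compound exposure lasted 3 days before fixation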;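 on nuclei count: percent of the per-plate median nuclei count of sample wells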). The following applies: exon1htt(103Q)mCFP cell line, aggregate imaging, at 2 µM; inhibition of aggregation: stronger effect = higher value; nuclei count: measured here: cell count, toxicity.
Test [2] is described as follows: inhibitors of E-selectin induction by TNFa, primary screen, imaging, HUVEC, immunofluorescence, MLSMR starter and 10KST1 sets (AID 487;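 active means visually confirmed hit in the image check and inhibition above 20%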;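 on inhibition: signal is fraction of cell area covered by stained E-selectin grains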;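 on nuclei count: 100% = median nuclei count of all wells on the same plate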). The note with it: HUVEC TNFalpha-induced E-selectin immunofluorescence imaging, at 2 µM; inhibition: stronger effect = higher value; nuclei count: measured here: cell number, toxicity.
Test [3] is described as follows: DUSP6 inhibitors restoring Erk phosphorylation by chemical complementation, primary imaging in DUSP6-transfected HeLa (AID 609;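 active means compounds giving at least 50% inhibition in the cell-based MKP-3 phosphatase rescue imaging test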;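 on inhibition: phospho-Erk level distribution per well compared with pooled transfected vehicle control wells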). The note with it: HeLa MKP-3 transfected, phospho-Erk imaging KS statistic, at 10 µM, cells stimulated with TPA for 15 min.
In test [4] the target is Dual specificity protein phosphatase 6 (Homo sapiens) (UniProt Q16828). The description is as above. The following applies: HeLa MKP-3 transfected, phospho-Erk imaging KS statistic; at 10 µM; stronger effect = higher value; cells stimulated with TPA for 15 min.
Dual specificity protein phosphatase 6 (Homo sapiens), sequence (Q16828 whole entry, looked up): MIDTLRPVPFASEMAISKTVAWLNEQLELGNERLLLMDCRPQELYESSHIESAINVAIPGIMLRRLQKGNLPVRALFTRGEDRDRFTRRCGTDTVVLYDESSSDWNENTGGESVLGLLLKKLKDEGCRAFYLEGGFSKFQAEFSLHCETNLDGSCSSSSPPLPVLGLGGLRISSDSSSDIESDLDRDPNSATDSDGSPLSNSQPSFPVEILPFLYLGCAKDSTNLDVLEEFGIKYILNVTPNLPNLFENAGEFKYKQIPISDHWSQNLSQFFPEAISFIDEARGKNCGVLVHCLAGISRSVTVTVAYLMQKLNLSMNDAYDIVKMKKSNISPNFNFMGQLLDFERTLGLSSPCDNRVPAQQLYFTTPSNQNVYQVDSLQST
Test [5] deals with Voltage-gated potassium channel subunit beta-2 (Rattus norvegicus) (UniProt P62483). Description: KvBeta enzyme negative modulators, primary screen, biochemical, NADPH fluorescence (AID 622;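 active means fluorescence slope higher than the sample average by over 3 SD, cut at about -0.22 in these data, passing the limit was not always enough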;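 further: slope of raw intensity against log time taken from 70 to 1610 s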). The following applies: recombinant KvBeta, 4-cyanobenzaldehyde reduction, at 10 µM, stronger effect = higher value.
Voltage-gated potassium channel subunit beta-2 (Rattus norvegicus), sequence (P62483 whole entry, looked up): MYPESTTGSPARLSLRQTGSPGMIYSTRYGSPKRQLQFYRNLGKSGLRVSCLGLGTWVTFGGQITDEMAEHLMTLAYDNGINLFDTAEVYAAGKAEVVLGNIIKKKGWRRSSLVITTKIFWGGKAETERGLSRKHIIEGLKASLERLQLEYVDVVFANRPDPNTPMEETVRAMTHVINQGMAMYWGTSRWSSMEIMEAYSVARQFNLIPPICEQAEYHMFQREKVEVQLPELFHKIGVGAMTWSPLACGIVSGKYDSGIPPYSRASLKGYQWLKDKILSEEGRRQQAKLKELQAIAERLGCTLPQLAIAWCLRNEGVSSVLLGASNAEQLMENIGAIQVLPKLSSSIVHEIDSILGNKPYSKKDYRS
The target is the same in test [6]. The experiment in a line: KvBeta positive modulators, primary screen, biochemical, NADPH fluorescence (AID 623;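 active means NADPH fluorescence slope more negative than the mean of all samples by about 3 SD, 99.7% confidence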;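 further: fluorescence intensity change per second fitted from 20 to 320 s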). The following applies: Recombinant KvBeta, NADPH fluorescence decrease slope, 10 min; at 10 µM; stronger effect = lower value.
For test [7], the target named is Alpha-2C adrenergic receptor (Homo sapiens) (UniProt P18825). The experiment in a line: modulators of alpha2C/GIRK thallium flux, primary screen, cell-based, HEK293 alpha2C/GIRK1/2 (AID 624;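 active means fluorescence slope after compound addition differing from the mean of all screened samples at 99.7% confidence, in either direction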;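 further: slope of fluorescence ratio to pre-addition baseline per second over 15 to 24 s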). The following applies: thallium flux BTC fluorescence, at 10 µM, actives lie on both sides.
Alpha-2C adrenergic receptor (Homo sapiens), sequence (P18825 whole entry, looked up): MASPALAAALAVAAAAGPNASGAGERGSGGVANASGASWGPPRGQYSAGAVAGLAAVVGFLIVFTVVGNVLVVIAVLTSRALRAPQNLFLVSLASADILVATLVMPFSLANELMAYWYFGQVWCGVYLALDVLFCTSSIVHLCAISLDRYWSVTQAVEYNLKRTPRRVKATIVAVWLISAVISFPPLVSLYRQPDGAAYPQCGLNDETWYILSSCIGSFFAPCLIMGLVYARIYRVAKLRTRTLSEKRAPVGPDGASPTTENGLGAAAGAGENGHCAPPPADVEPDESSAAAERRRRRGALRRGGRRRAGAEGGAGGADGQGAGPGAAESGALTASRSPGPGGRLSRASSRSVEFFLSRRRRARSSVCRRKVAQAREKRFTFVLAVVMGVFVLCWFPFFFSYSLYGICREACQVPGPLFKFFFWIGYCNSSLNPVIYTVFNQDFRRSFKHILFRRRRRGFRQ
Test [8] is described as follows: inhibitors of larval lipid processing in zebrafish, primary screen, whole organism, PED6 fluorescence, gall bladder and intestine (AID 686;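 active means a full or partial loss of lipid-probe fluorescence in the fish gall bladder, intestine or both, judged by eye; inactive means no fluorescence loss, or compound toxic to the fish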;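 further: larvae 5 to 7 days old with five fish per well; signal comes from phospholipase A2 cleavage of quenched PED6 carried via bile; overnight exposure to compound and PED6 before scoring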). The following applies: Zebrafish larvae PED6 lipid processing, fluorescence scoring; screened at 20 µM (by protocol).
Test [9] in a line: inhibitors of Chlamydomonas gravitaxis, primary screen, whole organism, Chlamydomonas reinhardtii, WT vs cilia-less mutant, absorbance, 96-well (AID 463189).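 Further: 0% = wild type cc124 cells in DMSO and 100% = ciliumless bld1 mutant cells.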 The note with it: OD600 absorbance, 2 days, at 10 µM, stronger effect = higher value.
Test [10] in a line: inhibitors of Sendai virus-induced IRF3 signaling, primary screen, TLR/RLR signaling modifier project, cell-based, Sendai virus stimulus, luciferase, 10K MLSCN set (AID 602276;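 active means inhibition at or above 50% at 10 µM; inactive means inhibition below 50%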;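 further: firefly luciferase from ISG56 promoter only with Renilla not read in this screen; 0% = Sendai virus plus DMSO and 100% = medium plus DMSO without virus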). The note with it: HEK293 RL24 IRF3 luciferase reporter, at 10 µM, stronger effect = higher value. (A reporter such as luciferase makes a cellular process visible.)
A short description of test [11]: inhibitors of poly I:C-induced TLR3 signaling, primary screen, cell-based, poly I:C stimulus, luciferase, 10K MLSCN set (AID 602277;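 active means inhibition of the reporter signal at or above 50%; inactive means inhibition below 50%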). The following applies: HEK293-TLR3 RL24 IRF3 luciferase reporter, at 10 µM, stronger effect = higher value.
The mark [12] stands for this setting: measured here: cell density z-score.
The mark [13] stands for this setting: measured here: nuclear c-Myc green intensity z-score.
[14] abbreviates: measured here: nuclear pErk red intensity z-score, stronger effect = higher value.

On to `CC(=O)OCC(=O)[C@@]1(O)CC[C@H]2[C@@H]3CCC4=CC(=O)C=C[C@]4(C)[C@H]3[C@@H](O)C[C@@]21C`, for which, in test [1], the inhibition of aggregation is -0.6% (inactive). In addition, the nuclei count in test [1] came to 67.7%; in test [2], 130%. The inhibition is -93.5% (inactive) in test [2]; 9.37% (inactive) in test [4]; 24.9% (inactive) in test [9]; -13.7% (inactive) in test [10]; -1.49% (inactive) in test [11]. For the same compound, the z-score in test [3] (setting [12]) is -0.00243; in [3] (setting [13]), 0.765; in test [3] (setting [14]), -0.773. Further, in test [5], the fluorescence slope is -0.506 (inactive). Besides, in [6], the NADPH fluorescence slope is 4.9e-06 (inactive). Besides, the slope in test [7] was 0.00476 (inactive). In addition, in test [8], the compound was called inactive.

With `C[N+](C)(C)CCCCCCCCCC[N+](C)(C)C`, in test [1], the inhibition of aggregation is -3.9% (inactive). Moreover, the results for the nuclei count in [1] and in test [2] were 89.1% and 126%, respectively. Also, the inhibition in [2] is -38.7% (inactive); in [4], 7.39% (inactive); in test [9] it was 0.674% (inactive) and 0.681% (inactive); in test [10], -7.67% (inactive); in test [11], 7.68% (inactive). For the same compound, the z-score was -0.332 in test [3] (setting [12]), -0.124 in [3] (setting [13]) and -0.205 in test [3] (setting [14]). In addition, the fluorescence slope in test [5] is -0.47 (inactive). Also, the NADPH fluorescence slope in test [6] is -5.9e-05 (inactive). In addition, the slope in test [7] was 0.00465 (inactive). Moreover, in test [8], the compound was classed as inactive.

Consider `Cc1ncc([N+](=O)[O-])n1CCO`, for which the inhibition of aggregation in test [1] was 7.7% (inactive). Moreover, the results for the nuclei count in test [1] and in test [2] were 76.5% and 110%, respectively. The inhibition in [2] is -67% (inactive); in test [4], -5.24% (inactive); in test [9] it was 1.99% (inactive); in test [10], 8% (inactive); in [11] it was 25.4% (inactive). Also, the z-score was 0.289 in test [3] (setting [12]), -1.84 in test [3] (setting [13]) and 1.07 in test [3] (setting [14]). Besides, the fluorescence slope in test [5] was -0.491 (inactive). Also, the NADPH fluorescence slope in [6] is -8.5e-05 (inactive). Also, the slope in [7] was 0.00488 (inactive). For the same compound, the compound was called inactive in test [8].

On to `CCc1cccc2c3c([nH]c12)C(CC)(CC(=O)O)OCC3` (stereo not given), for which the inhibition of aggregation in [1] is 3.6% (inactive). For the same compound, the nuclei count in test [1] came out at 111%; in test [2], 126%. The inhibition in test [2] is -122% (inactive); in [4], -0.493% (inactive); in test [9] it was -6.89% (inactive) and 27.4% (inactive); in [10], 10.1% (inactive); in test [11] it was 33.6% (inactive). Moreover, the results for the z-score in [3] (setting [12]), in [3] (setting [13]) and in test [3] (setting [14]) were -0.0395, 0.0959 and -0.905, respectively. Besides, the fluorescence slope in test [5] was -0.442 (inactive). Also, the NADPH fluorescence slope in test [6] is -6.2e-05 (inactive). The slope in [7] is 0.00464 (inactive). In addition, the compound was classed as inactive in test [8].

With `CN(C)CCC(c1ccc(Br)cc1)c1ccccn1` (stereo not given), the inhibition of aggregation in test [1] is -6% (inactive). In addition, the nuclei count in [1] was found to be 111%; in test [2] it was 109%. Also, the inhibition was -39% (inactive) in [2]; -6.41% (inactive) in test [4]; 0.349% (inactive) and -9.79% (inactive) in [9]; 5.43% (inactive) in test [10]; 31.9% (inactive) in test [11]. The values for the z-score in test [3] (setting [12]), in [3] (setting [13]) and in test [3] (setting [14]) were -1.33, -0.476 and 0.326, respectively. Besides, the fluorescence slope in [5] was -0.467 (inactive). In test [6], the NADPH fluorescence slope was -6.3e-05 (inactive). The slope in [7] is 0.00532 (inactive). In [8], the outcome was inactive.

On to `CC(=O)[C@H]1CC[C@H]2[C@@H]3CCC4=CC(=O)CC[C@]4(C)[C@H]3CC[C@]12C`, for which, in [1], the inhibition of aggregation is -5.3% (inactive). The nuclei count in [1] worked out at 74.7%; in test [2], 125%. The inhibition was -153% (inactive) in [2]; -0.493% (inactive) in [4]; 2.24% (inactive) and 8.52% (inactive) in test [9]; 3.73% (inactive) in test [10]; 31.6% (inactive) in test [11]. Further, the z-score was -0.82 in [3] (setting [12]), -0.521 in test [3] (setting [13]) and -0.268 in test [3] (setting [14]). For the same compound, the fluorescence slope in test [5] was -0.446 (inactive). For the same compound, the NADPH fluorescence slope in [6] is -4.8e-05 (inactive). Also, the slope in [7] was 0.00331 (inactive). In test [8], the call was inactive.

With `CCc1nc(N)nc(N)c1-c1ccc(Cl)cc1`, in test [1], the inhibition of aggregation was -35.2% (inactive). For the same compound, the nuclei count in [1] is 76.3%; in test [2] it was 108%. Moreover, the inhibition in [2] is -93.1% (inactive); in test [4] it was 12.4% (inactive); in test [9], 37.1% (inactive); in [10] it was 18.7% (inactive); in [11], -1.71% (inactive). Moreover, the values for the z-score in test [3] (setting [12]), in test [3] (setting [13]) and in [3] (setting [14]) were -1.21, 2.44 and -0.22, respectively. Besides, the fluorescence slope in test [5] is -0.503 (inactive). In addition, the NADPH fluorescence slope in test [6] is 1.5e-05 (inactive). Besides, the slope in test [7] is 0.00459 (inactive). Moreover, the call in [8] was inactive.

`CN(C)CCCN1c2ccccc2Sc2ccccc21`: the inhibition of aggregation in test [1] is 3.5% (inactive). The results for the nuclei count in test [1] and in test [2] were 100% and 110%, respectively. Besides, the inhibition is 3.6% (inactive) in test [2]; 11.3% (inactive) in test [4]; 8.93% (inactive) and 48% (inactive) in test [9]; 6.01% (inactive) in test [10]; 34.6% (inactive) in test [11]. For the same compound, the z-score in test [3] (setting [12]) was 0.654; in test [3] (setting [13]), 0.845; in test [3] (setting [14]) it was -0.156. The fluorescence slope in test [5] was -0.511 (inactive). Besides, the NADPH fluorescence slope in test [6] is -7e-05 (inactive). Also, the slope in test [7] is 0.00267 (inactive). Moreover, the call in test [8] was inactive.

For the compound `CN(C)CCCN1c2ccccc2Sc2ccc(C(F)(F)F)cc21`, in test [1], the inhibition of aggregation was 12.5% (inactive). In addition, the nuclei count in [1] amounted to 99.9%; in test [2], 95.5%. The inhibition in [2] is -14.6% (inactive); in [4], 13.3% (inactive); in [9], 81.9% (active) and 163% (active); in [10], 18% (inactive); in [11], 38.3% (inactive). In addition, the z-score in [3] (setting [12]) was -0.783; in [3] (setting [13]) it was 0.801; in test [3] (setting [14]) it was -0.407. Moreover, in test [5], the fluorescence slope is -0.487 (inactive). Also, in test [6], the NADPH fluorescence slope is -8.7e-05 (inactive). Besides, the slope in test [7] was 0.00341 (inactive). The call in [8] was inactive.

As for `NS(=O)(=O)c1cc2c(cc1C(F)(F)F)NCNS2(=O)=O`, the inhibition of aggregation in [1] is 0% (inactive). The nuclei count in test [1] was found to be 106%; in [2] it was 114%. The inhibition in test [2] was -96.4% (inactive); in [4] it was 3.45% (inactive); in test [9], -11.3% (inactive); in test [10], 5.25% (inactive); in [11] it was 24.3% (inactive). Besides, the z-score in test [3] (setting [12]) is -1.02; in test [3] (setting [13]), 0.57; in test [3] (setting [14]), -0.708. Also, the fluorescence slope in test [5] was -0.444 (inactive). In [6], the NADPH fluorescence slope is -4.4e-05 (inactive). In [7], the slope is 0.00463 (inactive). The call in [8] was inactive.

For orientation: inhibition means the change of the read-out against control, counted positive when it falls.
